Measured values taken from the supplement of paper PMC11732987, “Enantioselective OTUD7B fragment discovery through chemoproteomics screening and high-throughput optimisation” (Communications Chemistry, 2025).

Legend:
Test in all cases: log2 ratio of Biotin-Ahx-Ub-VS probe labelling (fragment/DMSO); higher = less target engagement (more negative = stronger competition), active = hit call of the paper (q ≤ 0.05, log2 ratio ≤ -1)
Conditions in all cases: compound concentration: 200 uM; treatment time: 3 h
USP34 = USP34 (UniProt Q70CQ2)
Method in brief: (§1)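 HEK293T lysate (495 µg per sample, in Tris/CHAPS/IGEPAL buffer with protease inhibitors) was treated in triplicate with fragment at 200 µM or with DMSO for 3 h. It was then treated with Biotin-Ahx-Ub-VS (0.5 µM final) for 1 h. Labelled DUBs were NeutrAvidin-enriched, digested with LysC and trypsin, and run by diaPASEF LC-MS/MS. Spectronaut label-free quantities were global-median-normalised. Values are average log2 ratios fragment/DMSO by unpaired t-test, using proteins with ≥2 unique peptides.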

USP36 = biological target: T1, USP36 (UniProt Q9P275)
T1 sequence (whole entry): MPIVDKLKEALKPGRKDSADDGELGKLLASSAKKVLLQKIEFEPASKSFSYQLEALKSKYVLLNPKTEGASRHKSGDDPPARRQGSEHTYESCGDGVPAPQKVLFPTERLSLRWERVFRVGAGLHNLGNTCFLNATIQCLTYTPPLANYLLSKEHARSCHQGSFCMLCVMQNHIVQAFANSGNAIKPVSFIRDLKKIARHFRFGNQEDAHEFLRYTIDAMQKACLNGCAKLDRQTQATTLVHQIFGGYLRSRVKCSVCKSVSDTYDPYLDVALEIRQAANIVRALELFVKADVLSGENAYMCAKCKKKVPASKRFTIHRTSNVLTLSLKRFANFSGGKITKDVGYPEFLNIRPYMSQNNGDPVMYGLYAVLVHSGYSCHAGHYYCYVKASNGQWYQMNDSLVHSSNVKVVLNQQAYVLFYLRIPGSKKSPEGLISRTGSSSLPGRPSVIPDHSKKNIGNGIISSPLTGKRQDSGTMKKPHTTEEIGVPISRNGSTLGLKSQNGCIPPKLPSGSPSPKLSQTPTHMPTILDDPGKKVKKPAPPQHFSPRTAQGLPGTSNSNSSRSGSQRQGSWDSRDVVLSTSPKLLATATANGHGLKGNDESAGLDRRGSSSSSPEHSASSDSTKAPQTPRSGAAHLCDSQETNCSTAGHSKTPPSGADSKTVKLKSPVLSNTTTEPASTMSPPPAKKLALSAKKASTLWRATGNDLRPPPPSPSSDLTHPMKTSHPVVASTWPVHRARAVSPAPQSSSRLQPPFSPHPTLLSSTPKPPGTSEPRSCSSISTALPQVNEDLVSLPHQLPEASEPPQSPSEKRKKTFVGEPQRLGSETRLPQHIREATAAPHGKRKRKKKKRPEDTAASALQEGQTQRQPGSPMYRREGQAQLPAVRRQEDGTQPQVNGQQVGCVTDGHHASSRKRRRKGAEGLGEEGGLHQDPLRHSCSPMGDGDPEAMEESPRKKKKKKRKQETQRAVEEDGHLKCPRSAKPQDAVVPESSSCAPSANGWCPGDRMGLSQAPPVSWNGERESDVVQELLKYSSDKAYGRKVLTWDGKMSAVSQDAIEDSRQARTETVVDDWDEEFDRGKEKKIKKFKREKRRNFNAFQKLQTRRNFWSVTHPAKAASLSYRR
Method in brief: as §1

USP38 = biological target: T2, USP38 (UniProt Q8NB14)
T2 sequence (whole entry): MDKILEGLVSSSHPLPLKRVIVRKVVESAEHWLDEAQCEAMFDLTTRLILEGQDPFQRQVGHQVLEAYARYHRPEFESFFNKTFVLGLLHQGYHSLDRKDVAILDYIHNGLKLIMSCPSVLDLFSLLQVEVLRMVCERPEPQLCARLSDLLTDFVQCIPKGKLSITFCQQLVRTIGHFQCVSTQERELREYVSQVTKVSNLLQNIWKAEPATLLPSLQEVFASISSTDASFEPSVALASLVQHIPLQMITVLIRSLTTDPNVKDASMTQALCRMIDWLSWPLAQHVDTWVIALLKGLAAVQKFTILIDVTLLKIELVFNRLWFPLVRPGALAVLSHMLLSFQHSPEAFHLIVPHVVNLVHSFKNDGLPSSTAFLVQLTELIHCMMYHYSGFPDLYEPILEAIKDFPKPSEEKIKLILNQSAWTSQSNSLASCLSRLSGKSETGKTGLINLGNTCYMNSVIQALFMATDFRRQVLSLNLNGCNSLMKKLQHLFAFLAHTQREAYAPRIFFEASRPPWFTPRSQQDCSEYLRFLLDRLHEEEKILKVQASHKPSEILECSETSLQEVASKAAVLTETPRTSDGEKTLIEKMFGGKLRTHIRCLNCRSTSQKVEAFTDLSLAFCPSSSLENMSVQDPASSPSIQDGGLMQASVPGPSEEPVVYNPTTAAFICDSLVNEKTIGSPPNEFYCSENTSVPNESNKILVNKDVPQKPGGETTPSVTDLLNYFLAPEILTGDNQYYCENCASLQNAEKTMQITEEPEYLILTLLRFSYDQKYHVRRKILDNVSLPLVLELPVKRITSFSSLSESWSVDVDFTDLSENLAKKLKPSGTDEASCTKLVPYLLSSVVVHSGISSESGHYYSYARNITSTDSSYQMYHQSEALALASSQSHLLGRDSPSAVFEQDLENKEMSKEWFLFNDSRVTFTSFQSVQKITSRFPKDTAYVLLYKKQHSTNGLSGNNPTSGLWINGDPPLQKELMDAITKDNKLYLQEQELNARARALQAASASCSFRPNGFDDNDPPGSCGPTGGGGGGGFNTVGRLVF
Method in brief: as §1

USP39 = biological target: T3, USP39 (UniProt Q53GS9)
T3 sequence (whole entry): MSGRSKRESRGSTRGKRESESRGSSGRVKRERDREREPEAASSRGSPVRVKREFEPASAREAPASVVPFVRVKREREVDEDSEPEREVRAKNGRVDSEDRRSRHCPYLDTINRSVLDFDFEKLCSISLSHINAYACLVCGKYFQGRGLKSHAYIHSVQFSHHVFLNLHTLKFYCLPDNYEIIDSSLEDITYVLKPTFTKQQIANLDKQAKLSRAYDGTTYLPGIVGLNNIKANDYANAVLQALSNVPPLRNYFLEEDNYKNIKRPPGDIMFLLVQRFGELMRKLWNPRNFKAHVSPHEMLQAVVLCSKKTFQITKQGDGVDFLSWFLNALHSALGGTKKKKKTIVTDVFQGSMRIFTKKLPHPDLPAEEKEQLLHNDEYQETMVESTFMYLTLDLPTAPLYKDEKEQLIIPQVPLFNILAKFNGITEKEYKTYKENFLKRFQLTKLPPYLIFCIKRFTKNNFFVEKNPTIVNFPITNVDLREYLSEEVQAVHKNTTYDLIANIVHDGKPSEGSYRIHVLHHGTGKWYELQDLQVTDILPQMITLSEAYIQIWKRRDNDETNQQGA
Method in brief: as §1

USP4 = biological target: T4, USP4 (UniProt Q13107)
T4 sequence (whole entry): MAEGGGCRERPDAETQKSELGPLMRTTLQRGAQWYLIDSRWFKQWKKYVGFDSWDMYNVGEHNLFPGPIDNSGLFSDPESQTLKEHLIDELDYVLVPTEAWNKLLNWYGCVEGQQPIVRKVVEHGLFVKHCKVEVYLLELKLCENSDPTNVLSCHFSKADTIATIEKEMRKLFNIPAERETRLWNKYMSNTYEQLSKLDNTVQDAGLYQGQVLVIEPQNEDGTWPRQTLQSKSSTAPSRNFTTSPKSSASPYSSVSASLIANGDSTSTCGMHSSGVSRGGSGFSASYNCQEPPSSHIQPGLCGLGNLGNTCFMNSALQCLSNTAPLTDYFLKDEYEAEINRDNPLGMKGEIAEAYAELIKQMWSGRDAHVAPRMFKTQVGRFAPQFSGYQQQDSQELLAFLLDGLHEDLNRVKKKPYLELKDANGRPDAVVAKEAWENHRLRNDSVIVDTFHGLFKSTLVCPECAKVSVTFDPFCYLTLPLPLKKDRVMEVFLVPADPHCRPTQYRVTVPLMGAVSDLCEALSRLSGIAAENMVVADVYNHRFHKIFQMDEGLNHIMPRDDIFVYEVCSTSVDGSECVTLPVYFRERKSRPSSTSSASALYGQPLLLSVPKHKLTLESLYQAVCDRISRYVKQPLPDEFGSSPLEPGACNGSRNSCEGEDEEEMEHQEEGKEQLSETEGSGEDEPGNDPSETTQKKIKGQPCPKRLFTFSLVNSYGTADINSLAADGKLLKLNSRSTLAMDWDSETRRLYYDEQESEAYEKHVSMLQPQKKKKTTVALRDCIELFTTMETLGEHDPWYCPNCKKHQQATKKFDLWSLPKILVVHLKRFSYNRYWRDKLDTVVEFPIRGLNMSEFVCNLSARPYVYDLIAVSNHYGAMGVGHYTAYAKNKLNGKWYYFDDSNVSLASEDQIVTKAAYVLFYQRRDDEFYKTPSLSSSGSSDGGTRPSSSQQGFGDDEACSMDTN
Method in brief: as §1

Measured: log2 ratio of Biotin-Ahx-Ub-VS probe labelling

USP34, sequence (Q70CQ2 whole entry, the tested form may be a part): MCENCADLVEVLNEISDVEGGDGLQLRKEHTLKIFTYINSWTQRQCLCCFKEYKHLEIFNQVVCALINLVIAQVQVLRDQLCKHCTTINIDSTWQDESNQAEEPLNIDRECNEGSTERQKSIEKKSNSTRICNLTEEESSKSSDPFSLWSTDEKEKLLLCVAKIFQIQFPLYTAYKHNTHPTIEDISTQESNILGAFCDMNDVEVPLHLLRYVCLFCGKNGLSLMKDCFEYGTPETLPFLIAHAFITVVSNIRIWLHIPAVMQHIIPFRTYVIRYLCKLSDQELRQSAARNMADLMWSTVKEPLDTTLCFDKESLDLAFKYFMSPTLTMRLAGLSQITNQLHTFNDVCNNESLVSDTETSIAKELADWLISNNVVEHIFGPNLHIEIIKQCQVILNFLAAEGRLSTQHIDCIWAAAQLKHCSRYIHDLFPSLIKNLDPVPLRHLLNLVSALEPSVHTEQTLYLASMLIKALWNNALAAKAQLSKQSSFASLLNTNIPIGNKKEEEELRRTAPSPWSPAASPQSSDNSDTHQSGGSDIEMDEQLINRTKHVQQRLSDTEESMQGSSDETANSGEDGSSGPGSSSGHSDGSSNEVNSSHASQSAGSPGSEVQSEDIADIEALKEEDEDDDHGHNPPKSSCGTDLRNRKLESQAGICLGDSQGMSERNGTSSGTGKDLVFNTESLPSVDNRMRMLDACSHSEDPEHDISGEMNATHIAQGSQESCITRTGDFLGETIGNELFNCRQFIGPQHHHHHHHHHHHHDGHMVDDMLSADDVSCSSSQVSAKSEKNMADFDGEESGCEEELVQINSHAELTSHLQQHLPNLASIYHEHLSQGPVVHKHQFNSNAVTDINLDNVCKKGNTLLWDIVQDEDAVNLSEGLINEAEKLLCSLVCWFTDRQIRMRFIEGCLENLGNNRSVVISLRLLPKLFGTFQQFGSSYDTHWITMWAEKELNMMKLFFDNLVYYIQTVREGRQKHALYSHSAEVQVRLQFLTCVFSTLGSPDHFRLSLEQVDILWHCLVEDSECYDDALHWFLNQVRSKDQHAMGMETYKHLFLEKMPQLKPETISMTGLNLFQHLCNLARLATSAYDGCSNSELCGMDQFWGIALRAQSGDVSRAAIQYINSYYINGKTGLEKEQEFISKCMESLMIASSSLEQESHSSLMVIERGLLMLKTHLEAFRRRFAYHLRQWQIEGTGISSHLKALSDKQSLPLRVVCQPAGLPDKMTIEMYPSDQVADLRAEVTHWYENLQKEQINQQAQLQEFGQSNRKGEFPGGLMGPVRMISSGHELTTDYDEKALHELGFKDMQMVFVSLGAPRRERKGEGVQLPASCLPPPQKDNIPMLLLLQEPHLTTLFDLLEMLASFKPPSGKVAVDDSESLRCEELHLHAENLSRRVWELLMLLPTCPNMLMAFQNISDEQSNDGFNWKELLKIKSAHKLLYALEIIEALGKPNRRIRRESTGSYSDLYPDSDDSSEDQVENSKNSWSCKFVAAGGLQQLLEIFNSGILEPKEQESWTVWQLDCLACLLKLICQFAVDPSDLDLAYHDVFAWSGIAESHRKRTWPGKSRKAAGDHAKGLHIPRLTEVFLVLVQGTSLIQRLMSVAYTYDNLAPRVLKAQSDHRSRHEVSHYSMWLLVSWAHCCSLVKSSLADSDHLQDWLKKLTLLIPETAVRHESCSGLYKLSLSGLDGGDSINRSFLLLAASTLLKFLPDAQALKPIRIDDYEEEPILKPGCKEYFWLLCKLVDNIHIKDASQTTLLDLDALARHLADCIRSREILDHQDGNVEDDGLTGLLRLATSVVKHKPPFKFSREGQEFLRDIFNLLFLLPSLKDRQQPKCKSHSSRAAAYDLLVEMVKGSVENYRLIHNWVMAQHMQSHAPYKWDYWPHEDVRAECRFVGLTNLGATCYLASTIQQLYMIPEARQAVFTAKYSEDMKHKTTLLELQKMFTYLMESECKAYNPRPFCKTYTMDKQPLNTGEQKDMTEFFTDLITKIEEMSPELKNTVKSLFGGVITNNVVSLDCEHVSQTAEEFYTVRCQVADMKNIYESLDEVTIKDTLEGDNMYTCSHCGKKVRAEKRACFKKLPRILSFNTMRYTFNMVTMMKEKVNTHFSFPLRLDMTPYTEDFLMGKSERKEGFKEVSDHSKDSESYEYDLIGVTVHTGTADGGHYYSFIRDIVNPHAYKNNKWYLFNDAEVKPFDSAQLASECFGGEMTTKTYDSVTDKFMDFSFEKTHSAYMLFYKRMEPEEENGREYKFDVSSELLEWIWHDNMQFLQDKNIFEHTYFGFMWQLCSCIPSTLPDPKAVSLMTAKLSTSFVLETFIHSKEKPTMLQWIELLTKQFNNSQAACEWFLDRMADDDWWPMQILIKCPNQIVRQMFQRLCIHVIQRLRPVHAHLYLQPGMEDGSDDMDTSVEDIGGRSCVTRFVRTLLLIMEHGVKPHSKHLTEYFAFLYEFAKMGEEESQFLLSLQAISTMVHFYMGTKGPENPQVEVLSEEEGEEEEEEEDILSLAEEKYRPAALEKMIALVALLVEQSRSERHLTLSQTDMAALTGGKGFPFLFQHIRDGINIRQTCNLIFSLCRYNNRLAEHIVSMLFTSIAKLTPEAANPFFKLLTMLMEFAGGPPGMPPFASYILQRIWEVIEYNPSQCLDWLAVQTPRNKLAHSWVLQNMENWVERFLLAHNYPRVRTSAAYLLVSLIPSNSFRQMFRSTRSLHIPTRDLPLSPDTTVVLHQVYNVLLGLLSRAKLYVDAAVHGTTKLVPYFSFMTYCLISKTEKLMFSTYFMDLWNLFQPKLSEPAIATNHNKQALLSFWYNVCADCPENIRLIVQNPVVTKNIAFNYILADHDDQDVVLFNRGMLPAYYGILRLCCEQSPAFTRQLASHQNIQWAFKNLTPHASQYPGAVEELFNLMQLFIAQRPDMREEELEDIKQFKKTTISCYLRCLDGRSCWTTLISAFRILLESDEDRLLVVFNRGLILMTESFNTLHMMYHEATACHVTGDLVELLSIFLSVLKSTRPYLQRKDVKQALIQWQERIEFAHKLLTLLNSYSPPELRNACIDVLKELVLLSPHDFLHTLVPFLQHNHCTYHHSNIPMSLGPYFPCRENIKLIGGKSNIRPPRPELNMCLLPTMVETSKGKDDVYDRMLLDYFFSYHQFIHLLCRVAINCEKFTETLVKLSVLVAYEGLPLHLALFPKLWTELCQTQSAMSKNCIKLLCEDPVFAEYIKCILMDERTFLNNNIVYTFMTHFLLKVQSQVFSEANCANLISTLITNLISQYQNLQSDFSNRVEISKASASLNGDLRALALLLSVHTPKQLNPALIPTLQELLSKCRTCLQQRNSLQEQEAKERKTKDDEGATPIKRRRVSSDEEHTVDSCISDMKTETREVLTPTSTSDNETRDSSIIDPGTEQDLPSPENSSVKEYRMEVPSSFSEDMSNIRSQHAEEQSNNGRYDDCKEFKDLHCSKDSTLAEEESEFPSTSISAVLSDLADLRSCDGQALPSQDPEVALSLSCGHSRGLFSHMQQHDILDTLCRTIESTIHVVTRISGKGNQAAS

O=C(CCl)N[C@H]1CC[C@@H](CO)CC1
inactive: USP34 -0.402 | USP36 -0.283 | USP38 -0.651 | USP39 -0.098 | USP4 -0.775
